# Bioassay records from PubChem BioAssay.
# SW480 rerep: inducers of DNA re-replication in SW480 colon cancer cells | AID 624297 | actives 1.8% (n = 340,000) | SW480 DNA re-replication, Hoechst DNA content imaging, 48 h | Potency, µM (titrated, usually from 46.1 µM), most hits filed as activators; also: nearly all actives have a fitted effect of over 55% in size
#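 DNA re-replication was detected as more nuclei of elevated Hoechst intensity after 48 hr exposure to compound (23 nL pinned per well of 250 cells).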
# KB-3-1 cytotox: kills parental KB-3-1 adenocarcinoma cells | actives 1.4% (n = 400,000) | Potency, µM (highest dose often 46.1 µM), hits mostly cytotoxic | KB-3-1 viability, CellTiter-Glo ATP luminescence, 72 h | AID 1347075; also: nearly all actives have a fitted effect of over 60% in size
#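 Screening of KB-3-1 cells (DMEM, 10% FBS, phenol-red free) ran from lowest to highest compound concentration; after 72 h at 37 °C viability was read luminescently and curves fitted.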
# KB-V1 cytotox: kills drug-selected multidrug resistant KB-V1 cells; KB-V1 MDR cells viability, CellTiter-Glo, 72 h; Potency, µM (doses to about 46.1 µM), most hits filed as cytotoxic; actives 3.4% (n = 400,000); AID 1347076; also: nearly all actives have a fitted effect of over 60% in size
#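 KB-V1 cells (P-gp-expressing MDR subline of KB-3-1) in phenol-red-free DMEM with 10% FBS were exposed to library compounds over a concentration series for 72 h at 37 degrees C. Viability read by CellTiter-Glo luminescence; concentration-effect curves fitted after normalization.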
# MCF10A rerep: induces DNA re-replication in MCF 10a normal breast cells; Potency, µM (highest dose often 46.1 µM), usual class: activators; AID 624296; actives 2.9% (n = 350,000); MCF 10A DNA re-replication, Hoechst nuclear intensity, 48 h; also: nearly all actives have a fitted effect of over 50% in size
# HT1080 IDH1KD tx: HT-1080 IDH1 knockdown cell toxicity (counter line). HT-1080 IDH1 knockdown viability, ATP luminescence, 48 h. Potency, µM (top dose mostly 46.1 µM), most hits filed as cytotoxic. actives 2% (n = 360,000). AID 686971
#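 HT-1080-IDH1KD cells (IDH1 knocked down), 750/well in RPMI with 5% FBS, treated with compound 48 h at 37 degrees C. Viability by CellTiter-Glo luminescence, normalised to DMSO and no-cell wells; concentration-response curves classed.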
# HT1080-NT tox: kills 2HG-producing HT-1080-NT fibrosarcoma cells; HT-1080-NT fibrosarcoma viability, CellTiter-Glo ATP luminescence, 48 h; Potency, µM (highest dose often 46.1 µM), actives largely listed as cytotoxic; actives 1.6% (n = 360,000); AID 686970;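 also: NT is the 2HG producing partner of a matched IDH1 knockdown line; nearly all actives have a fitted effect of over 55% in size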
#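 750 cells/well, RPMI + 5% FBS; 2 h settle, compound pin-transfer, 48 h at 37 degrees C. CellTiter-Glo 10 min RT, luminescence. Normalized to DMSO and media-only wells.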
# Numbers stand for hits; n = inactive; u = inconclusive; x = no result shown; ! = not confirmed by another sample; [ ] = dose if it differs, or a comment. The list is not random: actives were taken first. Their share in the collection is about 7.9%. Calls follow the shape of the dose curve; as a rule, active = well fitted curve in the direction sought with a large enough effect; inconclusive = small, poorly fitted or top-dose-only effect, or another doubt; inactive = no such curve, though single readings can be large; an effect the other way counts as inactive or inconclusive.
SMILES,SW480 rerep,KB-3-1 cytotox,KB-V1 cytotox,MCF10A rerep,HT1080 IDH1KD tx,HT1080-NT tox
O=C(c1ccc2c(c1)N(Cc1ccccc1)C(=O)CS2)N1CCOCC1,n,n,14.6µM,n,n,n
CCC1(C)Cc2c(sc3nnn(CC(=O)Nc4ccccc4C)c(=O)c23)CO1 (stereo not given),n,n,14.6µM,n,n,n
O=C(Nc1cnn(Cc2ccc(F)cc2)c1)C(c1ccccc1)c1ccccc1,n,u,5.2µM,n,u,u
O=C(CSc1n[nH]c(-c2ccccc2Cl)n1)NCc1ccc(F)cc1,x,n,n,x,x,x
Cc1sc(NC(=O)C2CCCCC2)c(C#N)c1-c1ccccc1,n,n,n,n,n,n
CCCOc1ccccc1C1CC(=O)NC2=C1C(=O)CCC2 (stereo not given),12µM,4.6µM,u,10µM,8.2µM,12µM
CN(C)c1cc[n+](CC(=O)Nc2ccc(OC(F)F)cc2)cc1,n,4.11µM,n,n,u,n
Cc1ccc(OCCCCN2CCc3ccccc3C2)cc1,n,u,n,15µM,u,n
COc1ccc(-c2csc(-c3ccc(O)cc3)n2)cc1,7.3µM,4.1µM,2.6µM,15µM,1.6µM,5.2µM
O=C(c1ccc(C(F)(F)F)cc1)N1CCN(c2ccc(N3CCOCC3)nn2)CC1,n,n,16µM,n,n,n
CC(=O)c1c(C)[nH]c(C(=O)CSc2nnc(N)s2)c1C,n,n,n,n,n,n
O=C(NNS(=O)(=O)c1ccc(F)cc1)c1ccccc1F,18µM,n,n,n,n,n
Cc1ccc(-n2ncc(C(=O)Nc3ccc(Cl)cc3)c2C2CCNCC2)cc1C,n,n,n,n,u,21µM
O=C(Nc1ccccc1-c1ccccc1)C1CCCC1,u,7.31µM,u,13µM,u,u
O=C(NCC(F)(F)F)C1C(=O)Nc2ccccc2C(=O)N1Cc1ccccc1 (stereo not given),x,n,n,x,n,n
COc1ccc2[nH]c(=O)c(CN(c3ccc(C)c(C)c3)S(C)(=O)=O)cc2c1,n,n,n,n,n,n
CCCn1c(CN2CCN(C(=O)OCC)CC2)nc2cc([N+](=O)[O-])ccc21,n,n,u,n,n,n
COc1ccc(S(=O)(=O)Nc2cc(C)c(O)c(S(=O)(=O)c3ccccc3)c2)cc1,n,n,16µM,n,n,n
CN1CCN(CCCNC(=O)c2ccc3c(=O)n(CCc4ccccc4)c(=O)[nH]c3c2)CC1,1.64µM,n,n,n,n,n
O=C(Nc1nc2ccc(F)cc2s1)C1=COCCO1,n,u,12µM,n,u,u
CCc1nnc(NC(=O)COc2ccc3ccccc3c2)s1,n,n,n,n,n,n
O=C(NN=C1c2ccccc2-c2ccccc21)c1ccccn1,u,n,5.2µM,n,u,u
CC(C)N1CCc2c(sc(NC(=O)c3nc4ccccc4s3)c2C(N)=O)C1,u,n,u,n,n,u
CC1CCCCC1NC(=O)c1cccc(S(=O)(=O)N2CCN(Cc3ccccc3)CC2)c1 (stereo not given),n,n,u,n,n,n
COc1cc(CNCCCN2CCOCC2)c(Br)cc1OCC(=O)Nc1ccccc1C,u,n,n,15µM,n,n
SMILES,SW480 rerep,KB-3-1 cytotox,KB-V1 cytotox,MCF10A rerep,HT1080 IDH1KD tx,HT1080-NT tox
CCCCCc1ccc(-c2cn(Cc3ccc4c(c3)C(=O)c3ccccc3C4=O)nn2)cc1,x,n,n,x,x,x
Cc1ccc(N2C(N)=C(C#N)C(c3cccnc3)C3=C2CCCC3=O)cc1 (stereo not given),n[9.22 µM],u,n,n,n,n
Cc1cccc(NC(c2ccc(O)cc2)c2ccc3ccc(C)nc3c2O)n1 (stereo not given),u,n,u,u,n,n
Cc1nc(NCc2ccco2)c2c(C)c(C)sc2n1,u,12µM,u,n,2.8µM,5.6µM
Cc1ccc(N(NC(=O)C(O)(c2ccccc2)c2ccccc2)C(=O)CCl)cc1,18.4µM,u,u,23.1µM,5.8µM,5.17µM
Clc1ccc(-c2c[n+]3c(n2-c2ccccc2)SCC3)cc1,n,15µM,n,n,n,n
O=C(c1ccc(Cl)cc1)c1cc([N+](=O)[O-])ccc1N1CCOCC1,0.651µM,u,1.84µM,u,1.16µM,1.46µM
O=C(NNC(=O)c1cc2cc(Br)ccc2oc1=O)c1ccc(O)cc1O,n,n,u,u,1.8µM,u
Cc1ccc(-c2nn(-c3ccccc3)cc2CNCc2ccccc2)cc1,n,u,n,u,23µM,16µM
CCN1CCN(C(c2ccc(F)cc2)c2nnnn2Cc2cccs2)CC1 (stereo not given),u,n,n,23µM,n,u
CCOc1ccccc1Nc1nc2ccc(C)cc2n2cnnc12,n,n,u,n,n,n
Cc1oc(-c2ccc(Cl)cc2)cc1C(=O)/C(C#N)=C/Nc1ccccc1,n,n,n,13µM,n,n
CCCCC(O)(c1ccc(OC)cc1)C(CN1CCOCC1)c1ccccc1 (stereo not given),n,n,u,n,u,u
Cc1noc(NS(=O)(=O)c2ccc(N/C=C\C(=O)c3ccc4c(c3)OCO4)cc2)c1C,n,n,n,5.8µM,10µM,n
CCOc1ccccc1NC(=O)C1=C(C)NC(=S)NC1c1cccs1 (stereo not given),n,n,13µM,n,n,n
Cc1sc(NC(=O)c2ccccc2)c(C(c2ccc(Cl)cc2)N2CCN(CCO)CC2)c1C (stereo not given),n,20.6µM,u,u,u,u
COc1ccc(C(OCC(O)CN(C)C2CCCCC2)c2ccc(OC)cc2)cc1 (stereo not given),n,n,u,n,u,u
COc1ccc(NC(=O)c2cc(S(=O)(=O)N3CCOCC3)ccc2N2CCOCC2)cc1,n,x,x,n,n,n
Cc1ccc(-c2nnn3c2nc(NC(C)C)c2ccccc23)cc1,u,n,n,16µM,n,n
CCNC(=O)[C@@H]1CCCN1C(=O)[C@H](CCCN=C(N)N)NC(=O)[C@H](CC(C)C)NC(=O)[C@@H](Cc1c[nH]c2ccccc12)NC(=O)[C@H](Cc1ccc(O)cc1)NC(=O)[C@H](CO)NC(=O)[C@H](Cc1c[nH]c2ccccc12)NC(=O)[C@H](Cc1cnc[nH]1)NC(=O)[C@@H]1CCC(=O)N1,u,x,x,30µM,x,x
COc1cc(NC(=O)c2ccc(=O)[nH]n2)cc(OC)c1OC,n,n,n,n,n,n
